# Compounds with a hit are over-represented: about 8.7% of the library has one in this group of screens.
# Sfp PPTase inh: Sfp phosphopantetheinyl transferase inhibition; Q9F4F7; Biochemical Sfp PPTase activity, qHTS; Potency, µM, hits mostly inhibitors; 310,000 tested, 3.5% active;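 further: the enzyme is Sfp with the accession as filed and its product quenches rhodamine fluorescence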
#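 Fluorescence-quenching assay: 15 nM Sfp-PPTase preincubated 15 min at room temperature with compound, then 5 uM rhodamine-CoA and 12.5 uM BHQ-2-labelled YbbR peptide added. Fluorescence (ex 525/em 598 nm) read at start and after 30 min; difference gives rate.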
# ALOX12 inh: ALOX12 (human) lipoxygenase inhibition | purified 12hLO, xylenol orange hydroperoxide absorbance | Potency, µM (highest dose often 108 µM), usual class: inhibitors | 580,000 tested, 1.1% active
#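 Hydroperoxide product was detected by ferrous iron/xylenol orange as the 573 to 405 nm absorbance ratio. Arachidonic acid at 40 uM (final) was turned over for 30 min at room temperature by 150 nM human 12hLO, pH 7.0 Hepes buffer, after 15 min compound preincubation.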
# JMJD2A Tudor: inhibitors of human JMJD2A Tudor domain; O75164; AlphaScreen JMJD2A-Tudor / H3K4me3 peptide binding; Potency, µM (highest dose often 114 µM), actives largely listed as inhibitors; 390,000 tested, 4.4% active; AID 504339; further: nearly all actives have a fitted effect of over 50% in size
# Target sequence (O75164 whole entry, looked up, the tested form may be a part): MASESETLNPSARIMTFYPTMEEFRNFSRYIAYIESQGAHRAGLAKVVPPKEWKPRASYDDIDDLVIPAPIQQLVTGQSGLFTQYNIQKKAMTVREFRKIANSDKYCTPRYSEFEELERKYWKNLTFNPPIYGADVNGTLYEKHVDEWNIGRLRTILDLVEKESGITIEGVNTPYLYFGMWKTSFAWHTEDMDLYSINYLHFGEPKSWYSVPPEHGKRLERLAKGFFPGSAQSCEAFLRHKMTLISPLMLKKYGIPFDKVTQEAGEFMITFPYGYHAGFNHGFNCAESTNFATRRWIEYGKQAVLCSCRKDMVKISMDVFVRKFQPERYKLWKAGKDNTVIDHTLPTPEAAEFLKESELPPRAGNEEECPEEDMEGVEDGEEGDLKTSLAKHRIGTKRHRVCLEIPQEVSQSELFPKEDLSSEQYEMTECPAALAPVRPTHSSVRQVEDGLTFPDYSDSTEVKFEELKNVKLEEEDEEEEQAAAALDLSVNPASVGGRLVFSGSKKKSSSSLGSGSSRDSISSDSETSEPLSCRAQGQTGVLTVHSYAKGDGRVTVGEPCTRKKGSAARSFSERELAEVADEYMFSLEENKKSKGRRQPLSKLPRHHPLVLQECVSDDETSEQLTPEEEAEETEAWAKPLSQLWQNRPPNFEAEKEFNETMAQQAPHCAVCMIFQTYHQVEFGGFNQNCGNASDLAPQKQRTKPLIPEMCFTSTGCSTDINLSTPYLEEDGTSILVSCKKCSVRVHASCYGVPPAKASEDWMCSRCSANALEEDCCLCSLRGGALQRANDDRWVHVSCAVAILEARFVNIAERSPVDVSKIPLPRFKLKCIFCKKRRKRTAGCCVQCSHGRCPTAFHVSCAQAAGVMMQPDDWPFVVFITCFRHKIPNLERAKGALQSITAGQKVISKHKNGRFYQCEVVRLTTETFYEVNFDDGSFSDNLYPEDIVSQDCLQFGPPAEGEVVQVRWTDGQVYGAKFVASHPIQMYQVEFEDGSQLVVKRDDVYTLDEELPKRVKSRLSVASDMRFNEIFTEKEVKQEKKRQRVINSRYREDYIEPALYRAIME
# HP1b chromo inh: blocks HP1-beta chromodomain binding to methylated histone tails | P83916 | AlphaScreen HP1-beta / biotin-H3K9me3 peptide binding | Potency, µM (series often up to 114 µM), actives largely listed as inhibitors | 390,000 tested, 0.56% active; further: nearly all actives have a fitted effect of over 70% in size
#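 AlphaScreen: HP1-beta (50 nM) preformed 30 min with biotin-H3(1-18)K9me3 peptide (50 nM) in PBS pH 7.4, 0.01% Tween-20. Compound added for 30 min at RT, then streptavidin donor/nickel chelate acceptor beads (10 ug/mL) for 30 min.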
# BAZ2B inh: blocks human BAZ2B; Q9UIF8; AlphaScreen BAZ2B-H3K14Ac peptide displacement; Potency, µM (top dose mostly 114 µM), most hits filed as inhibitors; 360,000 tested, 4.4% active; AID 504333; further: nearly all actives have a fitted effect of over 60% in size
#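 AlphaScreen displacement: compounds (up to 110uM) incubated 30 min at room temperature with a preformed 50 nM BAZ2B/50 nM biotinylated H3K14Ac peptide complex in PBS pH 7.4 with Tween-20. Donor and acceptor beads at 10 ug/mL final added, 20 min light-protected before reading.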
# G9a inh: blocks human histone lysine methyltransferase G9a; Q96KQ7; G9a H3K9 monomethylation, AlphaScreen, 2 h; Potency, µM (highest dose often 102 µM), usual class: inhibitors; 350,000 tested, 8.8% active; further: nearly all actives have a fitted effect of over 75% in size
#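 Quantitative HTS format: methyltransferase activity on a biotin-tagged H3K9 peptide is measured by AlphaScreen, using a rabbit anti-monomethyl-H3K9 antibody with streptavidin donor and anti-IgG acceptor beads. Final levels are 20 nM enzyme, 500 nM peptide, 20 uM SAM; 2 h RT.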
# A number is an active result; - = inactive; ? = inconclusive; . = no result shown; [ ] = remark or other dose. The call rests on the fitted dose curve; in most records, active means well fitted curve in the direction sought with a large enough effect; inconclusive means small, poorly fitted or top-dose-only effect, or another doubt; inactive means no such curve, though single readings can be large; an effect the other way counts as inactive or inconclusive.
SMILES,Sfp PPTase inh,ALOX12 inh,JMJD2A Tudor,HP1b chromo inh,BAZ2B inh,G9a inh
Brc1cccc(CNn2cnnc2)c1,.,-,-,-,.,.
COc1cccc(CNC2CCCCCCC2)c1OC,-,-,35µM,-,?,.
COc1ccc(CCn2c(N)c(C(=O)NCc3ccco3)c3nc4ccccc4nc32)cc1OC,45µM,-,-,-,-,-
CCN(CCCNc1ncnc2nc[nH]c12)c1cccc(C)c1,-,-,40µM,-,50µM,18µM
CCCCNc1cc(Cl)nc(N)n1,-,-,-,-,-,-
CCN(CC)C(=O)C1=C(C)N(Cc2ccc(OC)cc2)C(=O)C(CC(=O)NCCN2CCOCC2)C1 (stereo unspecified),.,16µM,.,.,.,.
Cc1[nH]n(-c2ccccc2)c(=O)c1S(=O)(=O)c1ccccc1,-,?,-,-,-,44.7µM
Cn1cccc1CC(=O)N/N=C\c1cccs1,-,-,-,-,50µM,.
Cc1ccccc1C1CC(=O)Oc2ccc(O)cc21 (stereo unspecified),126µM,.,.,.,.,10µM
COc1ccccc1N1CCN(c2nc(-c3cccnc3)nc3ccccc23)CC1,.,-,.,.,.,.
COc1ccc(C(C)(C)C)cc1NC(=O)C1C2C=CC(C2)C1C(=O)O (stereo unspecified),-,-,-,-,-,50µM
CC(=O)Nc1ccc(C(=O)N2CCN(c3cccc(C=O)c3)C(=O)C2)cc1,.,-[6.33 µM],.,.,.,.
CCNc1c(NC(=O)Nc2ccc(CC)cc2)c(=O)oc2ccccc12,.,45µM,.,.,.,.
COCCn1c(-n2nc(C)cc2C)nc2c1c(=O)n(Cc1ccc(OC)cc1)c(=O)n2C,.,-,.,.,.,.
Cc1ccc(NC2CCCN(C(=O)c3ccccc3N3CCOCC3)C2)cc1C (stereo unspecified),-,-,-,-,-,?
CSc1cccc(NC(=S)N2CCC(N(C)C3CCCCC3C)CC2)c1 (stereo unspecified),-,-,-,-,?,50µM
c1ccc(-c2csc3ncn4nnnc4c23)cc1,-,-,14.1µM,?,-,-[12.7 µM]
O=S(=O)(NCCCc1ccccc1)c1cccc2nsnc12,-,-,-,-,-,-
CC1(C)C(=O)N(CC2CCOCC2)[C@H]2CN(Cc3cccc(OC(F)(F)F)c3)C[C@H]2[S+]1(=O)[O-],.,-,.,.,.,.
O=C1c2ccccc2-c2ccccc21,.,-,.,.,.,.
CCCn1[nH]cc(SC)c(=O)c1=O,-,?,25.1µM,-,?,?
O=C(Nc1ccc(Cl)cc1C(F)(F)F)c1cccc(F)c1,.,-,.,.,.,.
COc1ccc(C2CC(c3ccc4ccccc4c3)=NN2C(=O)CNC2CCCCC2)cc1 (stereo unspecified),-,45µM,22µM,?,56µM,10µM
Cc1ccc(C)c(OC(C)C(=O)Nc2ccc(S(=O)(=O)Nc3nccs3)cc2)c1 (stereo unspecified),-,?,-,?,-,11µM
Cc1cccc(N2CCN(C(=O)c3cc4ccc5cccnc5c4[nH]3)CC2C)c1 (stereo unspecified),.,?,28.2µM,-,28.2µM,?
SMILES,Sfp PPTase inh,ALOX12 inh,JMJD2A Tudor,HP1b chromo inh,BAZ2B inh,G9a inh
CCOc1ccc(N2CC(C(=O)Nc3ccc(S(=O)(=O)N4CCOCC4)cc3)CC2=O)cc1 (stereo unspecified),-,-,-,-,-,-
CN(C)C(=O)c1ccc(-c2nc(N3CCOCC3)c3ccccc3n2)cc1,-,44.7µM,.,.,.,-[0.501 µM]
COc1ccc(C(=O)N2CCCC3(C2)NC(=O)N(Cc2ccccc2)C3=O)cc1 (stereo unspecified),.,-,.,.,.,.
CCOc1ccccc1NC(=S)NC(=O)c1ccco1,-,?,-,-,?,.
O=C(O)CN1CCN(Cc2ccccc2Cl)C1=O,-,-,-,-,-,-
CCN(CC)c1ccc(C2CC(=O)Nc3cc(OC)c(OC)cc32)cc1 (stereo unspecified),-,?,50.1µM,-,44.7µM,?
CC(C)(C)C1CCC(=NNC(=S)Nc2cccnc2)CC1 (stereo unspecified),?,-,?,-,?,10µM
Cc1ccc(NC(=S)NC2CCSc3ccccc32)cc1C (stereo unspecified),-,45µM,-,-,-,-
COC(=O)[C@@]1(Cc2ccc(F)cc2)[C@H]2c3cc(C(=O)N4CCCC4)n(CCc4c[nH]c5cc(F)ccc45)c3C[C@H]2CN1C(=O)c1ccccc1,-,.,.,.,.,.
COc1ccc(NCc2cccn2-c2nnc(N3CCCCCC3)s2)cc1,.,-,44.7µM,?,-,?
Cc1ccc(CNC(=O)c2cc3c(C)nn(C)c3s2)cc1,.,-,.,.,.,.
COC(=O)[C@@]1(Cc2ccc(F)cc2)[C@H]2c3cc(C(=O)N(C)C)n(Cc4ccc(O)c(OC)c4)c3C[C@H]2CN1C(=O)c1ccccc1,-,.,.,.,.,.
CCOC(=O)/C=C1/N(C)c2ccccc2C1(C)C,-,-,-,-,-,-
CC(C)n1c(S(=O)(=O)O)nc2ccccc21,-,.,-,-,-,45µM
CCC(CC)C(=O)Nc1nnc(-c2cccs2)s1,-,-,-,-,-,16µM
CCc1noc(-c2cccn3c(CNC(=O)c4cccnc4)nnc23)n1,.,-,.,.,.,.
COC(=O)C(NNc1ccccc1)(NC(=O)c1cccc(F)c1)C(F)(F)F (stereo unspecified),?,-,-,-,?,2.2µM
CCc1noc(C)c1C(=O)Nc1nc2ccc(S(C)(=O)=O)cc2s1,.,-,-,-,-,50.1µM
CCN(CC)CCSc1nc2c([nH]1)c(=S)n(C)c(=O)n2C,.,-,18µM,-,.,.
CN1CCN(/N=C/c2ccc(-c3ccccc3)cc2)CC1,-,-,40µM,?,-,71µM
Cc1ccc(CNc2ccc(CNc3ncn[nH]3)cc2)cc1,-,-,?,-,?,?
CC(C)n1c(SCCCc2ccccc2)nc2c1c(=O)[nH]c(=O)n2C,?,?,-,-,-,35µM
Cc1nc(CCN(C)c2nc(C3CCCC3)nc3c2cnn3C)no1,.,-,.,.,.,.
COCCc1noc(C2CN(C(=O)Nc3ccc(C)c(C)c3)C2)n1,.,-,.,.,.,.
CC1CCCCN1S(=O)(=O)c1ccc(C(=O)N(CCCN(C)C)c2nc3ccc(Br)cc3s2)cc1 (stereo unspecified),50.1µM,-,44.7µM,-,?,.
CN(Cc1ccc2nonc2c1)Cc1cc2n(n1)CCN(S(C)(=O)=O)C2,.,-,.,.,.,.
CCCOc1ccc(/C=C/C(=O)Nc2cc(C(C)(C)C)ccc2OC)cc1OC,.,-,.,.,.,.
CCc1ccc2c(c1)Sc1ccccc1CC2N1CCN(C)CC1 (stereo unspecified),.,?,-,-,.,.
CC(=O)N1CC[n+]2c(-c3ccc(Cl)cc3)csc21,?,?,40µM,-,-,14µM

# Screening data: PubChem, National Center for Advancing Translational Sciences (NCATS)
